The results in this text go back to the supplement of paper PMC10646978.

Holding throughout (details): modulator concentration 10 µM
The subject of experiment [1] is RAW-Dual (murine macrophage reporter line). As to the kind of experiment: NF-kB reporter (SEAP) activity fold change vs agonist alone; higher = enhanced NF-kB activity. The gist of the method: (§1)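 Compound reached 10 μM final in each well by pin transfer, onto RAW-Dual murine macrophage reporter cells seeded at 50 000 per well in 384-well plates. After 1 hour at 37 °C, the cells were stimulated overnight with a PRR agonist. SEAP in the supernatant was read with QUANTI-Blue at 620 nm absorbance for NF-κB, and Lucia luciferase was read with QUANTI-Luc luminescence for IRF. Each signal was turned into fold change against the mean agonist-only control on the same plate, and two replicate plates were averaged with propagated errors.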

For experiment [2] the test system is unchanged. The experiment is described as follows: IRF reporter (Lucia luciferase) activity fold change vs agonist alone; higher = enhanced IRF activity. The gist of the method:
as §1

For experiment [3] the test system is unchanged. The experiment is described as follows: viability score (confluency relative to resting cells, overnight) (fraction); higher = more viable, active = viable (0.7 or more). Summed up: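 Confluency was the readout: RAW-Dual macrophages were imaged with IncuCyte after an overnight exposure to compound at 10 μM final. IncuCyte software produced two masks over all imaged wells. The viability score expresses confluency against resting cells, and both masks had to exceed 70% of resting cells for a compound to meet the cutoff.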

The mark [4] stands for this setting: agonist: CpG ODN 1826 0.5 ug/mL.

± gives the standard deviation.

In the case of `CCOc1ccc(Cc2cc([C@@H]3O[C@H](SC)[C@@H](O)[C@H](O)[C@H]3O)ccc2Cl)cc1`, the NF-kB reporter in experiment [1] (setting [4]) was 0.968 ± 0.25; in experiment [1] (agonist: LPS 0.1 ug/mL) it was 1.27 ± 0.072; in experiment [1] (agonist: MPLA […]), 1.06 ± 0.098. The IRF reporter in experiment [2] (agonist: 3'3'-cGAMP 10 ug/mL) stood at 1.03 ± 0.053; in experiment [2] (agonist: LPS 0.1 ug/mL) it was 0.957 ± 0.18; in experiment [2] (agonist: MPLA […]), 1.07 ± 0.11. Besides, the viability score in experiment [3] is 0.694 (inactive).

Regarding `C=CCN1C(=O)C(=C2C(=O)N(Cc3ccccc3F)c3ccccc32)SC1=S`, the figures for the NF-kB reporter in experiment [1] (setting [4]), in experiment [1] (agonist: LPS 0.1 ug/mL) and in experiment [1] (agonist: MPLA […]) were 1.09 ± 0.1, 1.02 ± 0.079 and 1.01 ± 0.062, respectively. For the same compound, the IRF reporter in experiment [2] (agonist: 3'3'-cGAMP 10 ug/mL) worked out at 0.904 ± 0.039; in experiment [2] (agonist: LPS 0.1 ug/mL) it was 1.37 ± 0.18; in experiment [2] (agonist: MPLA […]) it was 1.13 ± 0.19. Besides, in experiment [3], the viability score is 1.01 (active).

As for `O=C(O)CCCN1CCC(O[C@@H](c2ccc(Cl)cc2)c2ccccn2)CC1.O=S(=O)(O)c1ccccc1`, the figures for the NF-kB reporter in experiment [1] (setting [4]), in experiment [1] (agonist: LPS 0.1 ug/mL) and in experiment [1] (agonist: MPLA […]) were 1.37 ± 0.19, 1.24 ± 0.3 and 0.988 ± 0.059, respectively. The IRF reporter in experiment [2] (agonist: 3'3'-cGAMP 10 ug/mL) is 0.995 ± 0.046; in experiment [2] (agonist: LPS 0.1 ug/mL), 1.18 ± 0.26; in experiment [2] (agonist: MPLA […]), 1.09 ± 0.1. The viability score in experiment [3] was 0.985 (active).

For the compound `CN(C)C(CNC(=O)NCc1ccc(F)cc1)c1ccc2c(c1)CCO2` (stereo not given), the NF-kB reporter in experiment [1] (setting [4]) is 0.838 ± 0.048; in experiment [1] (agonist: LPS 0.1 ug/mL) it was 1.09 ± 0.092; in experiment [1] (agonist: MPLA […]), 1.04 ± 0.055. Further, the figures for the IRF reporter in experiment [2] (agonist: 3'3'-cGAMP 10 ug/mL), in experiment [2] (agonist: LPS 0.1 ug/mL) and in experiment [2] (agonist: MPLA […]) were 1.12 ± 0.064, 1 ± 0.062 and 0.804 ± 0.12, respectively. The viability score in experiment [3] was 0.994 (active).

For the compound `Br.CC(=O)c1cccc(Nc2nc(-c3c(C)nc4cc(C)ccn34)cs2)c1`, the results for the NF-kB reporter in experiment [1] (setting [4]), in experiment [1] (agonist: LPS 0.1 ug/mL) and in experiment [1] (agonist: MPLA […]) were 0.774 ± 0.051, 1.16 ± 0.087 and 1.62 ± 0.095, respectively. The IRF reporter in experiment [2] (agonist: 3'3'-cGAMP 10 ug/mL) came to 0.691 ± 0.13; in experiment [2] (agonist: LPS 0.1 ug/mL), 1.17 ± 0.06; in experiment [2] (agonist: MPLA […]), 2.65 ± 0.53. Further, the viability score in experiment [3] is 0.25 (inactive).

With `Cc1ccc(-c2nn(-c3ccccc3)cc2C=C(C#N)C(N)=O)o1`, the NF-kB reporter is 1.04 ± 0.26 in experiment [1] (setting [4]), 0.991 ± 0.081 in experiment [1] (agonist: LPS 0.1 ug/mL) and 1 ± 0.081 in experiment [1] (agonist: MPLA […]). The IRF reporter in experiment [2] (agonist: 3'3'-cGAMP 10 ug/mL) was determined as 1.01 ± 0.041; in experiment [2] (agonist: LPS 0.1 ug/mL) it was 1.22 ± 0.2; in experiment [2] (agonist: MPLA […]) it was 1.12 ± 0.11. Further, in experiment [3], the viability score was 0.966 (active).

Consider `C=C1CCC(OC(C)=O)C(C)=CCC2C1CC2(C)C` (stereo not given), for which the NF-kB reporter in experiment [1] (setting [4]) came to 0.932 ± 0.086; in experiment [1] (agonist: LPS 0.1 ug/mL) it was 0.776 ± 0.1; in experiment [1] (agonist: MPLA […]), 0.752 ± 0.071. For the same compound, the IRF reporter in experiment [2] (agonist: 3'3'-cGAMP 10 ug/mL) was found to be 0.671 ± 0.038; in experiment [2] (agonist: LPS 0.1 ug/mL) it was 0.928 ± 0.17; in experiment [2] (agonist: MPLA […]) it was 0.779 ± 0.24. The viability score in experiment [3] is 1.03 (active).

Consider `CCn1c2ccccc2c2cc(CNCCc3ccccc3)ccc21`, for which the NF-kB reporter in experiment [1] (setting [4]) came out at 0.476 ± 0.041; in experiment [1] (agonist: LPS 0.1 ug/mL), 0.534 ± 0.035; in experiment [1] (agonist: MPLA […]), 0.977 ± 0.068. Further, the IRF reporter stood at 0.438 ± 0.067 in experiment [2] (agonist: 3'3'-cGAMP 10 ug/mL), 0.605 ± 0.043 in experiment [2] (agonist: LPS 0.1 ug/mL) and 2.43 ± 0.32 in experiment [2] (agonist: MPLA […]). Further, the viability score in experiment [3] was 0.0405 (inactive).

With `COc1ccc(-c2csc(NC(=O)C3CC3)n2)cc1`, the results for the NF-kB reporter in experiment [1] (setting [4]), in experiment [1] (agonist: LPS 0.1 ug/mL) and in experiment [1] (agonist: MPLA […]) were 1.1 ± 0.064, 0.958 ± 0.078 and 1.05 ± 0.032, respectively. Further, the IRF reporter in experiment [2] (agonist: 3'3'-cGAMP 10 ug/mL) worked out at 0.876 ± 0.032; in experiment [2] (agonist: LPS 0.1 ug/mL), 1.05 ± 0.08; in experiment [2] (agonist: MPLA […]), 1.13 ± 0.26. In experiment [3], the viability score was 0.988 (active).

On to `CCOC(=O)C1=C(C)NC(C)=C(C(=O)OCC)C1c1ccc(F)cc1`, for which the NF-kB reporter in experiment [1] (setting [4]) is 0.796 ± 0.067; in experiment [1] (agonist: LPS 0.1 ug/mL), 0.729 ± 0.059; in experiment [1] (agonist: MPLA […]) it was 1.8 ± 0.067. The figures for the IRF reporter in experiment [2] (agonist: 3'3'-cGAMP 10 ug/mL), in experiment [2] (agonist: LPS 0.1 ug/mL) and in experiment [2] (agonist: MPLA […]) were 1.05 ± 0.037, 0.987 ± 0.059 and 4.4 ± 0.55, respectively. For the same compound, the viability score in experiment [3] is 0.244 (inactive).

`CN1CC[C@H](c2c(O)cc(O)c3c(=O)cc(-c4ccccc4Cl)oc23)[C@H](O)C1`: the results for the NF-kB reporter in experiment [1] (setting [4]), in experiment [1] (agonist: LPS 0.1 ug/mL) and in experiment [1] (agonist: MPLA […]) were 0.118 ± 0.009, 0.0512 ± 0.004 and 0.104 ± 0.01, respectively. Further, the IRF reporter in experiment [2] (agonist: 3'3'-cGAMP 10 ug/mL) stood at 0.0122 ± 0.0028; in experiment [2] (agonist: LPS 0.1 ug/mL), 0.0166 ± 0.001; in experiment [2] (agonist: MPLA […]) it was 0.0196 ± 0.0027. For the same compound, in experiment [3], the viability score is 0.0463 (inactive).

As for `COc1ccc2c(Cl)c(C(=O)N3CCc4ccccc4C3)sc2c1`, the values for the NF-kB reporter in experiment [1] (setting [4]), in experiment [1] (agonist: LPS 0.1 ug/mL) and in experiment [1] (agonist: MPLA […]) were 0.875 ± 0.13, 0.87 ± 0.052 and 1.81 ± 0.77, respectively. Moreover, the figures for the IRF reporter in experiment [2] (agonist: 3'3'-cGAMP 10 ug/mL), in experiment [2] (agonist: LPS 0.1 ug/mL) and in experiment [2] (agonist: MPLA […]) were 0.845 ± 0.05, 1.38 ± 0.095 and 1.48 ± 0.13, respectively. Besides, the viability score in experiment [3] was 1.01 (active).

For `O=C(Nc1c(Cl)cncc1Cl)c1ccc(OC(F)F)c(OCC2CC2)c1`, the results for the NF-kB reporter in experiment [1] (setting [4]), in experiment [1] (agonist: LPS 0.1 ug/mL) and in experiment [1] (agonist: MPLA […]) were 2.48 ± 0.36, 1.99 ± 0.17 and 1.44 ± 0.1, respectively. Moreover, the IRF reporter in experiment [2] (agonist: 3'3'-cGAMP 10 ug/mL) turned out to be 0.804 ± 0.025; in experiment [2] (agonist: LPS 0.1 ug/mL) it was 0.908 ± 0.094; in experiment [2] (agonist: MPLA […]) it was 1.24 ± 0.22. The viability score in experiment [3] is 0.968 (active).

As for `CC1C(=O)N2CCCc3cc(S(=O)(=O)N4CCN(c5cccc(Cl)c5)CC4)cc1c32` (stereo not given), the values for the NF-kB reporter in experiment [1] (setting [4]), in experiment [1] (agonist: LPS 0.1 ug/mL) and in experiment [1] (agonist: MPLA […]) were 0.755 ± 0.24, 0.894 ± 0.073 and 0.971 ± 0.052, respectively. Also, the values for the IRF reporter in experiment [2] (agonist: 3'3'-cGAMP 10 ug/mL), in experiment [2] (agonist: LPS 0.1 ug/mL) and in experiment [2] (agonist: MPLA […]) were 0.598 ± 0.044, 1.2 ± 0.23 and 1.22 ± 0.37, respectively. In addition, the viability score in experiment [3] is 0.996 (active).

Regarding `O=C(c1ccc(F)cc1)C1CCN(CCn2c(=O)[nH]c3ccccc3c2=O)CC1`, the NF-kB reporter was 0.477 ± 0.028 in experiment [1] (setting [4]), 0.956 ± 0.1 in experiment [1] (agonist: LPS 0.1 ug/mL) and 1.34 ± 0.072 in experiment [1] (agonist: MPLA […]). The IRF reporter stood at 1.47 ± 0.068 in experiment [2] (agonist: 3'3'-cGAMP 10 ug/mL), 1.21 ± 0.19 in experiment [2] (agonist: LPS 0.1 ug/mL) and 1.45 ± 0.34 in experiment [2] (agonist: MPLA […]). Further, the viability score in experiment [3] was 0.314 (inactive).
